The source of these data is PubChem BioAssay (Tox21).

Where “and” joins values, the source holds several entries; their conditions need not be identical. Identical values can stand only once. Inconclusive results are not listed. Calls of active or inactive are those of the source. Unless noted, calls come from the whole dose curve; as a rule, active = well fitted curve in the direction sought with a large enough effect in the repeat runs; inconclusive = weak or mixed curves; inactive = no such curve, though single readings can be large; an effect the other way counts as inactive or inconclusive.

Experiment [1] can be described thus: qHTS assay for small molecules that induce genotoxicity in human embryonic kidney cells expressing luciferase-tagged ATAD5 (AID 651632). Note: nearly all actives have a fitted effect of over 15% in size. In short, it runs like this: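 Luminescence read-out: after 16 hr compound exposure at 37C, ATAD5-luciferase HEK293T cells received Amplite, 30 min RT, then CCD imaging. A rise in signal marks genotoxic stress.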
A general note: qHTS replaces the single test concentration by a dilution series.

Experiment [2] can be described thus: qHTS assay for small molecules that induce genotoxicity in human embryonic kidney cells expressing luciferase-tagged ATAD5 - cell viability (AID 651634; calls by dose curve; note: nearly all actives have a fitted effect of over 25% in size). In short, it runs like this:
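HEK293T ATAD5-luc cells, 2,000/well; compound 15.5 hr, 37C/5% CO2; CellTiter-Fluor 30 min, 37C; fluorescence read.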

Experiment [3] is described as follows: qHTS assay for small molecule disruptors of the mitochondrial membrane potential - cell viability (AID 720634; calls by dose curve;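 note: human HepG2 liver cancer cells; series mostly up to about 83 µM; nearly all actives have a fitted effect of over 20% in size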). In short, it runs like this: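 Luminescence from CellTiter-Glo (ATP content) gave viability in HepG2 cells, read in the same wells as the MMP dye assay after 1 hr compound exposure at 37 C.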
The nature of experiment [4]: qHTS assay for small molecule disruptors of the mitochondrial membrane potential (AID 720635). Note: potency is the fitted concentration of half-maximal effect. In short, it runs like this: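 HepG2 cells (2,000/well) attached overnight at 37C, then took compound for 1 hr at 37C, 5% CO2. Mito-MPS dye was added for 30 min; fluorescence was read at 490/535 nm (monomers) and 540/590 nm (aggregates).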
Experiment [5] is described as follows: qHTS assay to test for compound auto fluorescence at 590 nm (red) in HepG2 cells (AID 720674). The method, boiled down:
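Rose Bengal sodium served as the red fluorophore standard. HepG2 monolayers (overnight attachment, MEM with 10% FBS) were exposed to test compounds for 1 hr at 37 C and read at Ex 540/Em 590 nm.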

Experiment [6] can be described thus: qHTS assay to test for compound auto fluorescence at 460 nm (blue) in HEK293 cells (AID 720678). The method, boiled down: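 Blue-channel (Ex/Em 405/460 nm) intensity measured in HEK293 cultures after overnight compound exposure at 37C; signal expressed relative to triamterene. Cells plated 2,000 per well in 10% dialyzed FBS medium and allowed 4-5 hr to attach.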

Experiment [7] is described as follows: qHTS assay to test for compound auto fluorescence at 590 nm (red) in HEK293 cells (AID 720679). The method, boiled down: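 Red-channel autofluorescence (Ex/Em 540/590 nm; Rose Bengal sodium reference) was measured after overnight 37C, 5% CO2 exposure of attached HEK293 cells, 2,000 per well in medium with 10% dialyzed FBS.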
Experiment [8] is described as follows: qHTS assay for small molecule agonists of the p53 signaling pathway (AID 651631; calls by dose curve; note: nearly all actives have a fitted effect of over 15% in size). The method, boiled down: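 We treat p53RE-bla HCT-116 cells with compounds for 16 h at 37 °C, add LiveBLAzer B/G FRET substrate for 2 h at room temperature, and measure fluorescence intensity.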
The nature of experiment [9]: qHTS assay for small molecule agonists of the p53 signaling pathway - cell viability (AID 651633; calls by dose curve;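 note: p53RE-bla HCT reporter cells with a stable beta-lactamase p53 reporter; series mostly up to about 83 µM; nearly all actives have a fitted effect of over 30% in size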). The method, boiled down: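 p53RE-bla cells, seeded at 4,000 per well and rested 5 h at 37 C/5% CO2, received compounds in DMSO for 16 h at 37 C. CellTiter-Glo was then added, and luminescence was read after 30 min at room temperature to gauge cytotoxicity.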
Experiment [10] in a line: qHTS assay to test for compound auto fluorescence at 535 nm (green) in HepG2 cells (AID 720675).

Consider `CC(=O)C=C(C)C`, for which the compound was called inactive in [1], in [2], in experiment [5], in experiment [6] and in experiment [7]. For the same compound, the Potency entry in experiment [3] and in experiment [4] was “inactive” throughout.

As for `CCOP(=S)(OCC)SCCSCC`, the compound was classed as inactive in experiment [8], in experiment [1], in [9], in experiment [5], in experiment [6] and in [7]. Also, in [3], the Potency result is “inactive”.

In the case of `CC(Oc1ccc(Cl)cc1Cl)C(=O)O` (stereo not drawn), the compound was classed as inactive in experiment [8], in [1], in [9], in experiment [5], in experiment [6] and in experiment [7].

On to `CC(C)=C[C@@H]1[C@@H](C(=O)OCc2coc(Cc3ccccc3)c2)C1(C)C`, for which the outcome in [1], in [9], in [5], in experiment [6] and in experiment [7] was inactive. Further, the Potency result in experiment [3] was “inactive”. In experiment [4], the Potency is 23.7 µM (active).

In the case of `CCN(CC)c1ccccc1`, the call in experiment [8], in experiment [1], in experiment [9], in experiment [5], in experiment [10] and in [6] was inactive. In experiment [7], the call was inactive. The Potency entry in experiment [3] was “inactive”.

As for `COC(=O)c1ccccc1N`, the call in experiment [8], in [9], in experiment [2], in [5], in [10] and in experiment [6] was inactive. The result in experiment [7] was inactive. Also, the Potency entry in experiment [3] and in experiment [4] was “inactive” throughout.

On to `C[C@]12CC[C@H]3[C@@H](CC[C@@]45O[C@@H]4C(O)=C(C#N)C[C@]35C)[C@@H]1CC[C@@H]2O`, for which the compound was classed as inactive in experiment [1], in [9], in experiment [2], in experiment [5], in [6] and in experiment [7]. In addition, the Potency entry in experiment [3] is “inactive”.

Consider `C=CC(N)=O`, for which the compound was called inactive in [8], in experiment [9], in [5], in experiment [6] and in [7]. Further, the Potency entry in experiment [3] and in experiment [4] was “inactive” each time.

Turning to `Cc1cccc([N+](=O)[O-])c1`, the call in experiment [1], in experiment [9], in experiment [2], in [5], in experiment [6] and in experiment [7] was inactive. The Potency result in experiment [3] and in experiment [4] was “inactive” in each case.

On to `CN(N=O)c1ccccc1`, for which the outcome in experiment [1], in experiment [9], in experiment [2], in experiment [5], in experiment [10] and in [6] was inactive. For the same compound, the compound was classed as inactive in [7]. Also, the Potency result in experiment [3] and in experiment [4] was “inactive” in each case.

Turning to `CN(C)[C@@H]1C(=O)C(C(N)=O)=C(O)[C@@]2(O)C(=O)C3=C(O)c4c(O)cccc4[C@@](C)(O)[C@H]3C[C@@H]12`, the call in experiment [8], in experiment [9], in experiment [2], in [5], in experiment [6] and in experiment [7] was inactive. Besides, the Potency entry in experiment [3] is “inactive”.

As for `c1ccc(OP(Oc2ccccc2)Oc2ccccc2)cc1`, the call in experiment [8], in experiment [1], in [9], in experiment [5], in experiment [10] and in experiment [6] was inactive. For the same compound, the result in experiment [7] was inactive. Moreover, the Potency entry in experiment [3] is “inactive”.

Take `Cc1[nH]c(=O)n(C(C)(C)C)c(=O)c1Cl`: the compound was classed as inactive in experiment [1], in experiment [9], in [2], in [5], in experiment [10] and in experiment [6]. Moreover, in experiment [7], the outcome was inactive. For the same compound, the Potency entry in experiment [3] and in [4] was “inactive” throughout.

Consider `OCCN(CCO)CCO`, for which the compound was called inactive in experiment [2], in experiment [5], in [10], in experiment [6] and in experiment [7].

`Clc1ccccc1Cl`: the result in experiment [1], in [9], in experiment [2], in [5], in experiment [6] and in experiment [7] was inactive. The Potency result in [3] and in experiment [4] was “inactive” each time.

On to `Cc1ccc(N)cc1N`, for which the compound was called inactive in [8], in [1], in [9], in experiment [5], in experiment [10] and in experiment [7]. In [3], the Potency result is “inactive”.

As to `CCC(C)(CC)c1cc(NC(=O)c2c(OC)cccc2OC)on1`, the call in experiment [1], in [5], in [10], in experiment [6] and in [7] was inactive. For the same compound, the Potency result in experiment [3] is “inactive”. Also, the Potency in experiment [4] was 27.4 µM (active) and 20.9 µM (active).

For the compound `Nc1ccc(Br)cc1`, the compound was classed as inactive in [1], in experiment [9], in experiment [2], in experiment [5], in experiment [10] and in experiment [6]. In addition, in experiment [7], the outcome was inactive. Besides, the Potency entry in experiment [3] and in [4] was “inactive” throughout.

Consider `C#CCN(C)[C@H](C)Cc1ccccc1`, for which the compound was classed as inactive in experiment [1], in experiment [9], in [2], in experiment [5], in [6] and in experiment [7]. Also, the Potency result in experiment [3] and in [4] was “inactive” each time.

For `CCCN(CCC)c1c([N+](=O)[O-])cc(C(F)(F)F)cc1[N+](=O)[O-]`, the result in experiment [1], in experiment [9], in experiment [2], in experiment [5], in [10] and in experiment [6] was inactive. Moreover, the compound was called inactive in [7]. In addition, the Potency entry in experiment [3] is “inactive”.

With `O=C1CCCN1`, the outcome in experiment [1], in experiment [9], in experiment [2], in experiment [5], in experiment [10] and in experiment [6] was inactive. For the same compound, in experiment [7], the compound was classed as inactive. In addition, the Potency result in [3] and in experiment [4] was “inactive” each time.

As to `Clc1cccc(Cl)c1Cl`, the compound was called inactive in [9], in [2], in [5], in experiment [10], in experiment [6] and in experiment [7]. The Potency entry in experiment [3] and in [4] was “inactive” each time.

`O=Cc1cccc(Oc2ccccc2)c1`: the compound was classed as inactive in experiment [1], in experiment [2], in [5], in experiment [6] and in experiment [7]. For the same compound, the Potency result in experiment [3] was “inactive”.

As for `O=c1ccc(=O)[nH][nH]1`, the compound was called inactive in [8], in [9], in [5], in experiment [10], in experiment [6] and in experiment [7]. The Potency result in [3] and in experiment [4] was “inactive” in each case.

As to `CC1C=[C-]C=C1.[C-]#[O+].[C-]#[O+].[C-]#[O+].[Mn]`, the result in [1], in experiment [9], in experiment [2], in [5], in [10] and in experiment [6] was inactive. The compound was called inactive in experiment [7]. Also, the Potency result in experiment [3] and in experiment [4] was “inactive” each time.

Regarding `CC(C)C#N`, the outcome in experiment [1], in [9], in [2], in experiment [5], in experiment [6] and in [7] was inactive. Also, the Potency entry in experiment [3] and in experiment [4] was “inactive” throughout.

Turning to `COc1ccc2c3c1O[C@H]1[C@@H](O)C=C[C@H]4[C@@H](C2)N(C)CC[C@@]341`, the compound was classed as inactive in experiment [1], in experiment [9], in [5], in experiment [6] and in experiment [7]. The Potency entry in experiment [3] was “inactive”.

Turning to `[O-][Cl+2]([O-])O`, the call in experiment [8], in [9], in experiment [5], in [10], in experiment [6] and in experiment [7] was inactive. For the same compound, the Potency result in experiment [3] and in [4] was “inactive” in each case.

`O=S(=O)(c1ccc(Cl)cc1)c1cc(Cl)c(Cl)cc1Cl`: the call in experiment [1], in experiment [9], in [2], in experiment [5], in experiment [10] and in [6] was inactive. In addition, the call in experiment [7] was inactive. Also, in experiment [3], the Potency entry is “inactive”. Moreover, the Potency in [4] is 12.2 µM (active) and 13.7 µM (active).

Consider `Cc1ccc(N)cc1Cl`, for which the compound was called inactive in [1], in experiment [9], in experiment [2], in [5], in [10] and in [6]. Also, in experiment [7], the compound was classed as inactive. Besides, the Potency result in [3] and in experiment [4] was “inactive” throughout.

On to `CCNc1nc(NC(C)C)nc(SC)n1`, for which the call in [1], in [9], in experiment [2], in experiment [5], in experiment [6] and in experiment [7] was inactive. The Potency entry in experiment [3] was “inactive”.
